Screening results from PubChem BioAssay.
SMN2 splice enh: enhancers of SMN2 splice variant expression; 2.8% of 210,000 active; AID 1458; HEK293 SMN2-luciferase splicing reporter, luminescence, 30-36 h; Potency, µM (titrated, usually from 46.1 µM), most hits filed as activators; further: nearly all actives have a fitted effect of over 55% in size
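HEK293 cells carry an SMN2 minigene-luciferase reporter in which exon 7 inclusion puts luciferase in frame. Cells were seeded at 2000 cells/well, attached for 10-12 hours, then exposed to compounds for 30-36 hours at 37C before ONE-Glo luminescence.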
uPA generation: cell surface uPA generation inhibition. cell surface uPA generation assay, qHTS. Potency, µM (titrated, usually from 38.3 µM), actives largely listed as inhibitors. 0.31% of 330,000 active. AID 540303; active means well fitted inhibition curve with a large enough effect; inconclusive means small, poorly fitted or top-dose-only effect; inactive means no such curve, though single readings can be large or run the other way; tested in mouse RAW 264.7 cells; further: nearly all actives have a fitted effect of over 55% in size
FLuc counter: inhibits or activates purified firefly luciferase, miR-21 counter-screen | 6.9% of 360,000 active | purified FLuc, Km substrates, luminescence inhibition | Potency, µM (top dose mostly 57.5 µM), hits mostly inhibitors; further: nearly all actives have a fitted effect of over 55% in size
Target sequence (P08659 whole entry, looked up): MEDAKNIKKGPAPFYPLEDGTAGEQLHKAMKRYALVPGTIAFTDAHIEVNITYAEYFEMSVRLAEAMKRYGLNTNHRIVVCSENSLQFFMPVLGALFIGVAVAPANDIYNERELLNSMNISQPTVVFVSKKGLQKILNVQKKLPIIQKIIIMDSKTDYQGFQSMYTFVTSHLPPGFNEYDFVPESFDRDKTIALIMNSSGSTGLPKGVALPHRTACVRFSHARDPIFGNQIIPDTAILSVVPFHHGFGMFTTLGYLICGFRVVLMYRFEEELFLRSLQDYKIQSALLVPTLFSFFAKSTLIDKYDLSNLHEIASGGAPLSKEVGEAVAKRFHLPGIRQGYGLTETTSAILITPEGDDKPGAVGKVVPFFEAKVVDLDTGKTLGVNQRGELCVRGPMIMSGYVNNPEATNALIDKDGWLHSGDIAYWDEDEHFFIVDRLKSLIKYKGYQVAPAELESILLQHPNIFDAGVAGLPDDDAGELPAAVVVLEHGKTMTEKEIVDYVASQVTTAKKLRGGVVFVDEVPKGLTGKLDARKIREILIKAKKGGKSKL
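Biochemical qHTS of compounds, final roughly 60 µM downward over six points, against 10 nM purified firefly luciferase using Km concentrations of substrates (10 uM D-luciferin, 10 uM ATP) in Tris acetate pH 7.5 buffer; luminescence output.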
Rab9 prom act: activators of Rab9 promoter; 2.8% of 320,000 active; Potency, µM (doses to about 9.22 µM), hits mostly activators; Huh7 Rab9 promoter-luciferase reporter, luminescence, 24 h; AID 485297; further: nearly all actives have a fitted effect of over 60% in size
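Measured in stably transfected Huh7 cells bearing a Rab9 promoter–luciferase construct: 24 h compound treatment at 37 °C, followed by luminescence detection.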
NPC1 promoter act: activates the NPC1 promoter. 2.4% of 320,000 active. Huh7 NPC1 promoter luciferase reporter, 24 h. Potency, µM (highest dose often 9.22 µM), most hits filed as activators; further: nearly all actives have a fitted effect of over 60% in size
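In 1536-well qHTS, Huh7 cells harboring an NPC1 promoter–luciferase construct received compound for 24 h; activation was quantified by luminescence following luciferase reagent addition.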
ELG1 genotoxic: induces genotoxicity in HEK293T cells with luciferase-tagged ELG1 | HEK293T ELG1-luciferase reporter, luminescence, 16 h | Potency, µM (doses to about 46 µM), actives largely listed as activators | 1.3% of 330,000 active | AID 504466; further: nearly all actives have a fitted effect of over 60% in size
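Luminescence read-out: rising ELG1-luciferase signal, reflecting elevated ELG1 protein under genetic stress, flags genotoxic compounds. Cells were treated for 16 hr at 37 °C before ONE-Glo detection.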
Each line names hits and unclear results; the compound was inactive in the other large screens. Most compounds without a hit are left out; they make up all but 7.3% or so of the library. Unless noted, the call rests on the fitted dose curve; in most records, active means well fitted curve in the direction sought with a large enough effect; inconclusive means small, poorly fitted or top-dose-only effect, or another doubt; inactive means no such curve, though single readings can be large; an effect the other way counts as inactive or inconclusive.

CC(=O)OCOCC(=O)OCO[P+](=O)C(OCOC(C)=O)c1cc([N+](=O)[O-])ccc1Oc1ccc(Br)cc1 (stereo unspecified)	none (no result: uPA generation, FLuc counter, Rab9 prom act, NPC1 promoter act, ELG1 genotoxic)
Cc1ccc(Cn2cc(C=O)c(-c3ccc(F)cc3)n2)cc1	FLuc counter inconclusive (no result: SMN2 splice enh)
CCC12CCN(Cc3ccc(F)cc3)CC1Oc1c(O)cccc12 (stereo unspecified)	none (no result: SMN2 splice enh, uPA generation, Rab9 prom act, NPC1 promoter act, ELG1 genotoxic)
COc1ccc(-c2c(-c3cc(OC)cc(OC)c3)n(C)c3ccc(-c4ccc(S(N)(=O)=O)cc4)cc23)cc1	uPA generation inconclusive (no result: SMN2 splice enh)
OCC[n+]1c2ccccc2nc2ccc(N3CCOCC3)cc21	FLuc counter 27µM (no result: SMN2 splice enh)
COc1cc2c(c(OC)c1OC)-c1ccc(O)cc1C(NC(C)=O)CC2 (stereo unspecified)	none (no result: SMN2 splice enh, FLuc counter, Rab9 prom act, NPC1 promoter act, ELG1 genotoxic)
O=C1Nc2cc(C(=O)N3CCC4(CC3)OCCO4)ccc2S/C1=C\c1ccccc1	none (no result: SMN2 splice enh)
N#Cc1c(/N=C/c2ccc(O)cc2O)sc2c1C1CCN2CC1	FLuc counter 6µM
CC(C)(C)n1cc(C(=O)c2ccccc2OCCCF)cn1	none (no result: SMN2 splice enh)
O=C(Nc1ccc(-c2nc3ccccc3c(=O)o2)cc1)c1ccco1	FLuc counter inconclusive
Cc1ccc(-c2nn(Cc3ccccc3)cc2C=O)cc1	SMN2 splice enh inconclusive, FLuc counter 19µM, Rab9 prom act 3.5µM, NPC1 promoter act inconclusive
CC(Cc1cccc(C(F)(F)F)c1)NCCCc1ccccc1 (stereo unspecified)	none (no result: uPA generation, FLuc counter, Rab9 prom act, NPC1 promoter act, ELG1 genotoxic)
CNC(=O)c1cccn(Cc2ccc(C(F)(F)F)cc2)c1=O	ELG1 genotoxic 18µM
Cc1ccc(-c2nn(Cc3ccccc3)cc2C=O)cc1C	FLuc counter 27µM
COc1cc2c(c(OC)c1OC)-c1ccc(O)c(=O)cc1[C@@H](NC(C)=O)CC2	uPA generation 8.9µM (no result: SMN2 splice enh, FLuc counter, Rab9 prom act, NPC1 promoter act)
Cc1ccc(N/C=C2/Sc3ccccc3NC2=O)cc1	SMN2 splice enh inconclusive, uPA generation inconclusive, FLuc counter 1.9µM, Rab9 prom act 3.2µM, NPC1 promoter act inconclusive, ELG1 genotoxic inconclusive
CN(C)C(=O)CCc1ccc2c3c([nH]c2c1)[C@]1(CCC2CCCC2)[C@@H](C(=O)N2CCOCC2)C[C@H](CC(=O)NCCC2=CCCCC2)C(=O)N1CC3	uPA generation inconclusive (no result: SMN2 splice enh, FLuc counter, Rab9 prom act, NPC1 promoter act)
OC[C@H]1O[C@@H](n2cnc3cc(Cl)c(Cl)cc32)[C@H](O)[C@@H]1O	uPA generation 8.9µM (no result: SMN2 splice enh)
O=C(O)[C@@H]1CSC(c2cccnc2)N1 (stereo partly specified)	none (no result: uPA generation, FLuc counter, Rab9 prom act, NPC1 promoter act, ELG1 genotoxic)
Nc1nc(=S)c2ncn([C@H]3O[C@@H](CO)[C@@H](O)[C@@H]3O)c2[nH]1	none (no result: uPA generation, FLuc counter, Rab9 prom act, NPC1 promoter act, ELG1 genotoxic)
CC(C)(C)n1cc(C(=O)c2ccc3ccccc3c2O)cn1	FLuc counter 0.67µM, Rab9 prom act 0.56µM, NPC1 promoter act 0.45µM, ELG1 genotoxic inconclusive
CN1CCc2cc3c(c4c2C1Cc1ccccc1-4)OCO3 (stereo unspecified)	Rab9 prom act 6.3µM (no result: SMN2 splice enh)
CN1CCN(Cc2ccc3ccccc3c2)CC1	none (no result: SMN2 splice enh)
COC[C@H]([C@@H](O)[C@@H](O)C(=O)NCC[C@@H](C)c1nc(/C=C/C[C@H]2OC3(C[C@H](O)[C@H]2C)OC([C@@H](C[C@@H](O)[C@@H](C)[C@@H](O)[C@@H](C)/C=C(C)/C(C)=C/C=C/C(C)=C\C#N)OC)[C@@H](OP(=O)(O)O)C3(C)C)co1)N(C)C (stereo partly specified)	none (no result: uPA generation, FLuc counter, Rab9 prom act, NPC1 promoter act, ELG1 genotoxic)
NS(=O)(=O)c1ccc(-c2ccc([As](=O)(O)O)cc2)cc1	none (no result: uPA generation, FLuc counter, Rab9 prom act, NPC1 promoter act, ELG1 genotoxic)
[O-]/[N+](=C/c1cccnc1)c1ccc(Br)cc1	SMN2 splice enh 13µM, Rab9 prom act 2.8µM, NPC1 promoter act 5.6µM, ELG1 genotoxic inconclusive
CN1CCc2cccc3c2[C@@H]1Cc1ccc(O)c(O)c1-3	FLuc counter inconclusive
O=c1cc(-c2ccc(O)c(O)c2)oc2cc(O)cc(O)c12	SMN2 splice enh 8.9µM, uPA generation inconclusive, FLuc counter 24µM, ELG1 genotoxic inconclusive
CCc1nnc(NC(=O)CSc2ccc(-c3ccco3)nn2)s1	FLuc counter 15µM
CC(=O)c1sc(NC(=O)c2ccco2)nc1-c1ccccc1	uPA generation inconclusive, FLuc counter 11µM, Rab9 prom act inconclusive, NPC1 promoter act inconclusive, ELG1 genotoxic 15µM
COC(=O)c1ccccc1N	none (no result: uPA generation, FLuc counter, Rab9 prom act, NPC1 promoter act, ELG1 genotoxic)
